# Test results reported in the supplement of paper PMC10849652.
# About 7,900 targets were measured; listed, in parts, are those with a hit and a random draw of the rest. About 0.6% of all pairs of compound and target were hits. A number with no mark means an inactive call.
# Key:
# Assay in all cases: log2 fold change, soluble protein after heating vs DMSO (PISA); higher = thermal stabilisation; K562 cells, 10 uM, 30 min; active = over 0.2 and 3.5 SD of the protein, either way, in both replicates (recomputed)
# bafetinib = compound: Cc1ccc(NC(=O)c2ccc(CN3CC[C@H](N(C)C)C3)c(C(F)(F)F)c2)cc1Nc1nccc(-c2cncnc2)n1 [bafetinib]
# Summary of the method: (§1)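 Soluble protein was defined as the supernatant after 21,000xg for 90 min. It came from K562 cells at 2×10^6 cells/mL given 10 μM compound for 30 min, heated in aliquots for 3 min across 48°C-58°C, pooled, and extracted in PBS with 0.5% NP-40 at 4°C, and was quantified by TMTpro 16plex LC-MS/MS with equalised channel sums. Thermal stability against control samples, from duplicates, is reported as log2 fold change.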
# [1] = compound: Cc1cccc(CC(=O)N2CCc3c2ccc(-c2cn(C)c4ncnc(N)c24)c3F)n1
# Summary of the method: as §1
# nilotinib = compound: Cc1cn(-c2cc(NC(=O)c3ccc(C)c(Nc4nccc(-c5cccnc5)n4)c3)cc(C(F)(F)F)c2)cn1 [nilotinib]
# Summary of the method: as §1
# [2] = compound: Cc1nc(Nc2n[nH]c3c2CN(C(=O)N[C@H](CN(C)C)c2ccccc2)C3(C)C)c2sccc2n1
# Summary of the method: as §1
# dasatinib = compound: Cc1nc(Nc2ncc(C(=O)Nc3c(C)cccc3Cl)s2)cc(N2CCN(CCO)CC2)n1 [dasatinib]
# Summary of the method: as §1
# [3] = compound: Cc1ncc(-c2ccnc(Nc3ccc(S(C)(=O)=O)cc3)n2)n1C(C)C
# Summary of the method: as §1
# [4] = compound: Cn1cc(-c2ccc3c(c2)CCN3C(=O)Cc2cccc(C(F)(F)F)c2)c2c(N)ncnc21
# Summary of the method: as §1
# [5] = compound: Cn1cc(-c2ccc3nnc(C(F)(F)c4ccc5ncccc5c4)n3n2)cn1
# Summary of the method: as §1
# tipifarnib = compound: Cn1cncc1[C@@](N)(c1ccc(Cl)cc1)c1ccc2c(c1)c(-c1cccc(Cl)c1)cc(=O)n2C [tipifarnib]
# Summary of the method: as §1
# mubritinib = compound: FC(F)(F)c1ccc(/C=C/c2nc(COc3ccc(CCCCn4ccnn4)cc3)co2)cc1 [mubritinib]
# Summary of the method: as §1
# [6] = compound: NC(=O)Nc1cc(-c2cccc(F)c2)sc1C(=O)N[C@H]1CCCNC1
# Summary of the method: as §1
# [7] = compound: NC(=O)c1cnc(N[C@@H]2CCCC[C@@H]2N)nc1Nc1cccc(-n2nccn2)c1
# Summary of the method: as §1
# [8] = compound: NC1(c2ccc(-c3nc4ccn5c(=O)[nH]nc5c4cc3-c3ccccc3)cc2)CCC1
# Summary of the method: as §1
# [9] = compound: NCC(=O)Nc1ccc(-n2nc(C(F)(F)F)cc2-c2ccc3c(ccc4ccccc43)c2)cc1
# Summary of the method: as §1
# entinostat = compound: Nc1ccccc1NC(=O)c1ccc(CNC(=O)OCc2cccnc2)cc1 [entinostat]
# Summary of the method: as §1
# vorinostat = compound: O=C(CCCCCCC(=O)Nc1ccccc1)NO [vorinostat]
# Summary of the method: as §1
# citarinostat = compound: O=C(CCCCCCNC(=O)c1cnc(N(c2ccccc2)c2ccccc2Cl)nc1)NO [citarinostat]
# Summary of the method: as §1
# silmitasertib = compound: O=C(O)c1ccc2c(c1)nc(Nc1cccc(Cl)c1)c1ccncc12 [silmitasertib]
# Summary of the method: as §1
# [10] = compound: O=C1NC(=O)C(c2cnc3ccccn23)=C1c1cn2c3c(cc(F)cc13)CN(C(=O)N1CCCCC1)CC2
# Summary of the method: as §1
# [11] = compound: c1cc(OCCN2CCCCC2)cc(-c2n[nH]c3ccc(-c4nnc[nH]4)cc23)c1
# Summary of the method: as §1
# Chain of UniProt P98196 (P98196 whole entry, looked up): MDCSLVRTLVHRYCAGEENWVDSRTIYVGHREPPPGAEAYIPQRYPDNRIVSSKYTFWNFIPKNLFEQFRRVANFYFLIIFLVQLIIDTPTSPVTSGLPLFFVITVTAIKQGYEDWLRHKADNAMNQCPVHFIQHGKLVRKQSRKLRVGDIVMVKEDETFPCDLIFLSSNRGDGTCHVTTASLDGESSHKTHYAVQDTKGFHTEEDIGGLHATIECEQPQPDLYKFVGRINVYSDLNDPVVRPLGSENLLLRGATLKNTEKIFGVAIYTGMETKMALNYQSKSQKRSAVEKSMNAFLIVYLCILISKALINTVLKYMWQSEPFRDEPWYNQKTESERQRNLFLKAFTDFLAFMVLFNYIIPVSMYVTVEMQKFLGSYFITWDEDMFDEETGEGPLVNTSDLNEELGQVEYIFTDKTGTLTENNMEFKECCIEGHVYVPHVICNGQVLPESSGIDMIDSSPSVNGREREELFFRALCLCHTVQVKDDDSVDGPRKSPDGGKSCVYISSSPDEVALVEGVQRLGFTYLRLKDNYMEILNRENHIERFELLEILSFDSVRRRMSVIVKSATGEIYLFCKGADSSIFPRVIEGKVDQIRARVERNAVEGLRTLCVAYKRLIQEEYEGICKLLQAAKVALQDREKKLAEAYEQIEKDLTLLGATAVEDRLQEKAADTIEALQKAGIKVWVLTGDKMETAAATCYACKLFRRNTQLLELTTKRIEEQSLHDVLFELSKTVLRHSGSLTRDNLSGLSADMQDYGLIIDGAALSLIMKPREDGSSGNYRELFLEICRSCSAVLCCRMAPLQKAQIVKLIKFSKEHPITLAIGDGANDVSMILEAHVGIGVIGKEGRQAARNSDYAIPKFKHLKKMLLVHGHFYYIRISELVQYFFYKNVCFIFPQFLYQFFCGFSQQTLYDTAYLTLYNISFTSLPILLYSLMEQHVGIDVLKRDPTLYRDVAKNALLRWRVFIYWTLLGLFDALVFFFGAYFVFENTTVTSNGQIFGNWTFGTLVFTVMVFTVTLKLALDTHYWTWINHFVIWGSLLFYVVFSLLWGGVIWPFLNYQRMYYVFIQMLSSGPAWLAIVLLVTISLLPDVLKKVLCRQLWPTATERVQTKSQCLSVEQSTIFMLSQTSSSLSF
# Chain of UniProt Q07960 (Q07960 whole entry, looked up): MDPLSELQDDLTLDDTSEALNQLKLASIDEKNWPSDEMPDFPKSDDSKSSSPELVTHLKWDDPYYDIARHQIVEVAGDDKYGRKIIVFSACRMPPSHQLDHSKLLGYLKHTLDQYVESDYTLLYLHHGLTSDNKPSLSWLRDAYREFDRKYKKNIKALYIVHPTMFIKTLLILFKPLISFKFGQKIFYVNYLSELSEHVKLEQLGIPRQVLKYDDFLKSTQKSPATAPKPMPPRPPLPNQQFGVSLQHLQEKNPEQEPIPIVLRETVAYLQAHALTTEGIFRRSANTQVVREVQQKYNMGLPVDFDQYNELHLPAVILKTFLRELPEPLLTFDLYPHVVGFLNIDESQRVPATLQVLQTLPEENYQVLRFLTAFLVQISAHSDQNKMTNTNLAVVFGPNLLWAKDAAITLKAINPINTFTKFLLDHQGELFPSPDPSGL
# Chain of UniProt Q9BTT0 (Q9BTT0 whole entry, looked up): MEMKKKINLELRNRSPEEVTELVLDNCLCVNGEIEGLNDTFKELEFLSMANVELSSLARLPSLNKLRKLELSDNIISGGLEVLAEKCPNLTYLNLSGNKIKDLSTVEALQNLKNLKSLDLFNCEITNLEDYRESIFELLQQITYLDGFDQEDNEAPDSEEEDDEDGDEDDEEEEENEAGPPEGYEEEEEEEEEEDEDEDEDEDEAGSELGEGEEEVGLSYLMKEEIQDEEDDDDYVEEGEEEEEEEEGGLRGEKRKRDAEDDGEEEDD
# Chain of UniProt P10398 (P10398 whole entry, looked up): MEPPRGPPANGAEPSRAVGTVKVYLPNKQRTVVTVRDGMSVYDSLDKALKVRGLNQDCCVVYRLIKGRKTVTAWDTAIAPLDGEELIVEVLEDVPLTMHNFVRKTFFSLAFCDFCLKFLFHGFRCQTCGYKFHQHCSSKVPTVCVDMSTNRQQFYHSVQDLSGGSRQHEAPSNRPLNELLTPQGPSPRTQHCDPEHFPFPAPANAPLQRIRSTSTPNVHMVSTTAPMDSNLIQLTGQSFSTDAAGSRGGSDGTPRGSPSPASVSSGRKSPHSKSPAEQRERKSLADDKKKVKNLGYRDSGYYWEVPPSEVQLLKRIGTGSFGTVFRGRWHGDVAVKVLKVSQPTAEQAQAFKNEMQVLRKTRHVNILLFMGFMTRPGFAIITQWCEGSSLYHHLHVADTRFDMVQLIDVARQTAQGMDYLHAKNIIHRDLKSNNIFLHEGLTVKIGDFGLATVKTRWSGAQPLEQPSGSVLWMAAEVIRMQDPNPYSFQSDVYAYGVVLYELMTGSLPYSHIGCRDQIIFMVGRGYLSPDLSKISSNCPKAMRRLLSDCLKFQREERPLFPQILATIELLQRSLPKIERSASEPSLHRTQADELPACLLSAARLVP
# Chain of UniProt P18085 (P18085 whole entry, looked up): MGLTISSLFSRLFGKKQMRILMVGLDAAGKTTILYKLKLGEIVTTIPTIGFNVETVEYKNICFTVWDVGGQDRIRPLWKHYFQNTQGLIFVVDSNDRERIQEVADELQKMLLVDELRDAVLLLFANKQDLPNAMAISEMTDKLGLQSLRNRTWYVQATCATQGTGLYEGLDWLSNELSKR
# Chain of UniProt O14965 (O14965 whole entry, looked up): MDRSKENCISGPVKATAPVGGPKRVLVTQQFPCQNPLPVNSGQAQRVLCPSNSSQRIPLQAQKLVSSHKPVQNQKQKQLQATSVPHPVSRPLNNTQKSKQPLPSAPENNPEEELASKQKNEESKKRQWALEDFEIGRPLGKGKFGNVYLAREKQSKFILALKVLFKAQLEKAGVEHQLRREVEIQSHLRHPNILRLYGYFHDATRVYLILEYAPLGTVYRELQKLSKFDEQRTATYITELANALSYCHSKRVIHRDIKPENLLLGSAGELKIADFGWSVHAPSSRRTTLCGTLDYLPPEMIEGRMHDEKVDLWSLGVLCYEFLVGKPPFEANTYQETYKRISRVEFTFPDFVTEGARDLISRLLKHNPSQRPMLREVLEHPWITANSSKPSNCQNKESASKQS
# Chain of UniProt Q13733 (Q13733 whole entry, looked up): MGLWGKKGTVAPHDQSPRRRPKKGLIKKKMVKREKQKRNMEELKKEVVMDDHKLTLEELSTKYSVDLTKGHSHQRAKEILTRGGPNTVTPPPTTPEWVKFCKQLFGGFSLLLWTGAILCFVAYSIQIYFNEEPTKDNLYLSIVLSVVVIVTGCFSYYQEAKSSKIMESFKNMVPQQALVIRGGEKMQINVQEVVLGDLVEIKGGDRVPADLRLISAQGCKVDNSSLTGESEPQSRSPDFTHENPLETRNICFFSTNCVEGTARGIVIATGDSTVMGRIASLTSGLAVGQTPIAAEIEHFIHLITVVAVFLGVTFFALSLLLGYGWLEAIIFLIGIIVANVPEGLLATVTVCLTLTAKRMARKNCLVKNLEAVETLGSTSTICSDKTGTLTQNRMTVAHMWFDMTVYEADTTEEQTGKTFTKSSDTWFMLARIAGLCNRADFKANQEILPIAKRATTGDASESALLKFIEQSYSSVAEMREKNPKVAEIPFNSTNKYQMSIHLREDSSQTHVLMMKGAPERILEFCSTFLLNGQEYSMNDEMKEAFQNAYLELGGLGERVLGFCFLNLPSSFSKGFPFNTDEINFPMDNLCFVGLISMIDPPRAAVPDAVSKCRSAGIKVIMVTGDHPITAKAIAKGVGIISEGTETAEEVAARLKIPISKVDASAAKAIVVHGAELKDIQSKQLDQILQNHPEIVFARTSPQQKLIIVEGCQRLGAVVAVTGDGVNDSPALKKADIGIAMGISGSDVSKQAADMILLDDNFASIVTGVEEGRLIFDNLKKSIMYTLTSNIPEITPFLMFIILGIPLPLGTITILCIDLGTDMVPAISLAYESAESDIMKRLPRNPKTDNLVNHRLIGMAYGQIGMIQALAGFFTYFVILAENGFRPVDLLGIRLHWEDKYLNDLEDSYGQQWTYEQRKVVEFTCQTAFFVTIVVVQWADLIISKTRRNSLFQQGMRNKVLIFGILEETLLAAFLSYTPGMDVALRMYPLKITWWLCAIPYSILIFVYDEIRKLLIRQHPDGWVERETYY
# Chain of UniProt Q14137 (Q14137 whole entry, looked up): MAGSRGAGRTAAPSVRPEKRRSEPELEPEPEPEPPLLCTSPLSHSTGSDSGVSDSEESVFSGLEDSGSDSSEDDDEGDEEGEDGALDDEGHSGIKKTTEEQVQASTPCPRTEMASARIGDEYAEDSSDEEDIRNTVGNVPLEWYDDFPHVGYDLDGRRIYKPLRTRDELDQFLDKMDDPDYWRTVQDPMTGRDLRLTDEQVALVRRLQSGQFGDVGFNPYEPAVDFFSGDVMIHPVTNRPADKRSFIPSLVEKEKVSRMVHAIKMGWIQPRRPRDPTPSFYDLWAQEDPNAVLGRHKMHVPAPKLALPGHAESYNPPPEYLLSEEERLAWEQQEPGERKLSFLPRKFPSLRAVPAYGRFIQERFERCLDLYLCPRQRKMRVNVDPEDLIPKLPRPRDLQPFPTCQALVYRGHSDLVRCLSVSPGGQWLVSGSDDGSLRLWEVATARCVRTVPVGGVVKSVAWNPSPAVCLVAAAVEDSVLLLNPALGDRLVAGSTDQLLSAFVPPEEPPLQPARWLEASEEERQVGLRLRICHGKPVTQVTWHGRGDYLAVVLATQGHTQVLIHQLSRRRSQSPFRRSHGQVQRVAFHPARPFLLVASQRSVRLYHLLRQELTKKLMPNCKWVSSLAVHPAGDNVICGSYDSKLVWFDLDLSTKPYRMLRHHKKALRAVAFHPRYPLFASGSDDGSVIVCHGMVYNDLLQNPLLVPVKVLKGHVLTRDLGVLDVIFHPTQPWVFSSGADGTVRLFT
# Chain of UniProt Q8WUW1 (Q8WUW1 whole entry, looked up): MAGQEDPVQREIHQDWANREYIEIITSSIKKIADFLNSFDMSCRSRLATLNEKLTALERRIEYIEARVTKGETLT
Target,log2 fold change (bafetinib),log2 fold change [1],log2 fold change (nilotinib),log2 fold change [2],log2 fold change (dasatinib),log2 fold change [3],log2 fold change [4],log2 fold change [5],log2 fold change (tipifarnib),log2 fold change (mubritinib),log2 fold change [6],log2 fold change [7],log2 fold change [8],log2 fold change [9],log2 fold change (entinostat),log2 fold change (vorinostat),log2 fold change (citarinostat),log2 fold change (silmitasertib),log2 fold change [10],log2 fold change [11]
AIFM2 (UniProt Q9BRQ8),0.008,-0.129,0.067,0.023,0.046,-0.043,0.081,0.032,0.199,0.025,0.016,-0.019,0.034,-0.02,-0.01,-0.053,0.046,0.03,0.047,-0.034
ARHGAP1 (UniProt Q07960),0.001,0.016,-0.019,-0.056,-0.101,0.007,-0.025,-0.008,-0.069,0.01,-0.068,-0.048,-0.003,-0.051,0.016,0.012,0.009,0.014,-0.024,-0.093
AGO1 (UniProt Q9UL18),-0.036,-0.085,0.185,0.34,-0.019,-0.164,-0.073,-0.133,0.057,-0.066,0.108,0.011,0.049,0.073,-0.012,-0.05,0.439 (active),0.12,-0.067,-0.413
ATP13A3 (UniProt Q9H7F0),-0.067,0.116,-0.015,-0.06,0.008,0.024,-0.099,0.002,0.098,-0.049,-0.072,0.027,-0.082,0.039,0.026,-0.026,-0.033,0.048,0.02,-0.099
ARMC10 (UniProt Q8N2F6),0.046,0.015,-0.063,-0.034,-0.125,-0.012,-0.052,-0.115,0.001,-0.096,-0.039,0.003,0.005,0.028,0.005,0.056,0.096,0.054,-0.039,-0.062
ARAF (UniProt P10398),-0.015,0.01,-0.021,-0.236 (active),-0.031,0.009,0.007,-0.003,0.144,-0.092,-0.059,0.196,-0.119,0.011,0.062,0.055,0.098,0.048,0.017,-0.096
ALG5 (UniProt Q9Y673),0.021,0.067,0.009,-0.123,-0.045,-0.121,0.088,0.059,-0.079,-0.055,-0.047,-0.129,-0.029,-0.031,0.02,0.052,0.051,0.075,-0.106,0.08
ATP11A (UniProt P98196),-0.028,-0.002,0.113,-0.012,-0.01,0.029,-0.006,0.01,0.051,0.056,-0.034,0.065,-0.001,-0.054,-0.025,-0.08,-0.154,0.065,-0.024,-0.32 (active)
BRK1 isoform 2 (UniProt Q8WUW1),-0.043,0.007,0.02,-0.051,0.054,-0.051,0.047,0.186,-0.049,0.002,-0.071,0.033,-0.019,0.065,0.079,-0.06,0.031,-0.063,-0.16,-0.078
AURKA (UniProt O14965),0.103,-0.113,-0.001,0.699 (active),0.365,0.47,0.073,-0.016,-0.054,-0.078,0.077,-0.02,0.059,-0.033,-0.072,-0.06,-0.036,0.015,0.105,-0.328
BOP1 (UniProt Q14137),0.031,-0.083,-0.028,-0.159,0.02,-0.122,-0.038,-0.087,0.114,-0.114,0.002,-0.027,0.04,-0.018,-0.004,0.107,0.035,0.038,-0.351 (active),-0.073
ARF4 (UniProt P18085),0.113,0.01,-0.056,0.015,-0.053,0.088,0.052,0.038,-0.061,0.02,-0.011,0.025,-0.082,-0.06,-0.002,-0.024,0.041,-0.017,-0.069,-0.004
ANP32E (UniProt Q9BTT0),0.04,0.146,-0.061,-0.123,0.053,-0.104,0.013,0.027,0.001,-0.047,0.029,-0.043,0.014,0.063,0.016,0.01,0.116,0.083,-0.233,-0.036
ACSL4 (UniProt O60488),-0.021,-0.014,-0.027,-0.063,-0.222,0.087,0.05,0.115,-0.134,-0.078,-0.087,-0.097,-0.057,-0.023,0.081,0.029,0.044,0.149,0.003,0.017
AKT1 (UniProt P31749),0.041,0.004,0.033,-0.275,-0.416,-0.158,0.048,0,-0.136,0.033,-0.085,-0.276,1.61 (active),-0.002,0.201,-0.024,0.138,0.004,0.1,0.027
ATP1A4 (UniProt Q13733),0.038,0.036,0.058,-0.041,0.076,0.033,0.028,-0.041,-0.039,0.001,0.023,0.069,0.059,-0.03,-0.001,-0.002,0.121,0.007,0.176,-0.088
